Measurements as given in PubChem BioAssay (NCI).
About 83,000 compounds went through this panel and 20% of them were active in at least one assay; those are over-represented in the sample as a whole.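 Interpretation: 100, growth as untreated; towards 0, rising growth inhibition; 0, no net growth; 0 to -100, cell death. Compounds scoring below 10 were considered active.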

How the values were obtained:
Test in all cases: NCI-60 one-dose screen, 48 h (100 = growth as untreated, 0 = no growth, -100 = all killed)
Conditions in all cases: 10 µM unless noted
[1] = tested on: SK-MEL-2 melanoma
[2] = tested on: EKVX NSCLC
[3] = tested on: SN12C renal
[4] = tested on: UO-31 renal
[5] = tested on: TK-10 renal
[6] = tested on: ACHN renal
[7] = tested on: CAKI-1 renal
[8] = tested on: A498 renal
[9] = tested on: CCRF-CEM leukemia
[10] = tested on: MOLT-4 leukemia
[11] = tested on: SR leukemia
[12] = tested on: OVCAR-8 ovarian
[13] = tested on: OVCAR-5 ovarian
[14] = tested on: OVCAR-4 ovarian
[15] = tested on: SK-OV-3 ovarian
[16] = tested on: IGROV1 ovarian
[17] = tested on: OVCAR-3 ovarian
[18] = tested on: HS 578T breast
[19] = tested on: NCI/ADR-RES ovarian
[20] = tested on: RPMI-8226 leukemia

Measured: growth

Clc1ccc(-c2cnc3nonc3n2)s1
inactive: [1] 93.6% | [2] 107% | [3] 92.6% | [4] 64% | [5] 103% | [6] 81.9% | [7] 94.1% | [8] 93.9% | [9] 11.3% | [10] 47.2% | [11] 38.4% | [12] 67.3% | [13] 91.5% | [14] 89.9% | [15] 98.1% | [16] 71.3% | [17] 23.1% | [18] 90.3% | [19] 98.5%

c1cc2c(cc1-c1cnc3nonc3n1)OCO2
inactive: [1] 115% | [2] 93.4% | [3] 103% | [4] 87.9% | [5] 105% | [6] 73.3% | [7] 84.4% | [8] 86.9% | [9] 46% | [10] 80.3% | [11] 21.4% | [12] 92.4% | [13] 93.7% | [14] 95.3% | [15] 82.8% | [16] 102% | [17] 70.5% | [18] 99.1% | [19] 93.2%

O=C(c1ccccc1)C(CCc1ccccn1)CCc1ccccn1
inactive: [1] 96.1% | [2] 107% | [3] 95.7% | [4] 75.1% | [5] 97.3% | [6] 106% | [7] 106% | [8] 100% | [9] 95.3% | [10] 99% | [11] 83.3% | [12] 109% | [13] 99.6% | [14] 111% | [15] 95.8% | [16] 93.2% | [17] 103% | [18] 121% | [19] 105%

CCN(CC)CCNC(=O)n1cc(-c2ccncc2)c(-c2ccc(Cl)c(OC)c2)n1
inactive: [1] 96.1% | [2] 61.8% | [3] 90.7% | [4] 69.2% | [5] 26.9% | [6] 77.6% | [7] 99.7% | [8] 95.5% | [9] 98.3% | [10] 82% | [11] 80.7% | [12] 31% | [13] 98.8% | [14] 92.6% | [15] 75.5% | [16] 88.8% | [17] 101% | [18] 90.1% | [19] 83.5%

CC(=O)C1CCC2C3CC(C)=C4CC(O)CCC4(C)C3CCC12C (centres undefined)
inactive: [1] 94.8% | [2] 79.5% | [3] 99.2% | [4] 87.7% | [5] 110% | [6] 94.8% | [7] 97.4% | [8] 113% | [9] 92.4% | [10] 80% | [11] 89.9% | [12] 106% | [13] 112% | [15] 112% | [16] 104% | [18] 103% | [19] 101%

COc1ccc(Nc2nc(N)nc3c(=O)[nH]ccc23)cc1
inactive: [1] 111% | [2] 105% | [3] 113% | [4] 64.6% | [5] 173% | [6] 115% | [7] 93.3% | [8] 120% | [9] 83.9% | [10] 97.8% | [20] 97.3% | [12] 107% | [13] 107% | [14] 111% | [15] 107% | [16] 87.5% | [17] 113% | [18] 118% | [19] 100%

CCOC(=O)Cc1cc(Br)c(OCc2ccccc2)c(Br)c1
inactive: [1] 94.8% | [2] 90.9% | [3] 88.9% | [4] 80.5% | [5] 96.8% | [6] 92% | [7] 77.2% | [8] 109% | [9] 95.4% | [10] 77.2% | [11] 84.5% | [12] 95.5% | [13] 85% | [14] 94.5% | [15] 109% | [16] 85.6% | [17] 113% | [18] 101% | [19] 102%

Clc1nnc2c3ccccc3ccn12
inactive: [1] 108% | [2] 105% | [3] 109% | [4] 98.8% | [5] 106% | [6] 105% | [7] 93% | [8] 106% | [9] 92.6% | [11] 106% | [20] 99.6% | [12] 99.1% | [13] 103% | [14] 111% | [15] 95.1% | [16] 113% | [17] 112% | [18] 103%
